“And” between values parts separate entries of the source, which are not always exact repeats. Equal values may be shown once. More than one record can exist for a structure, and the calls need not agree. The source made the active and inactive calls.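 How the source made its calls, unless noted: active means compounds whose cell count with miR-34 switched on is under 0.7 times the count with it off; inactive means the rest.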
Legend:
[1] = viability loss with induced miR-34 in A549 – imaging, A549 dox-inducible miR-34, nuclei and caspase counts, primary screen (AID 1347080); conditions: A549 miR-34 inducible, Hoechst nuclei count, 48 h
[2] = MELAS cybrid and Rieske KO viability enhancers – cell-based, MELAS cybrids, Rieske KO mouse fibroblasts, CellTiter-Glo, primary screen (AID 1508586;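 active means mean z-score across replicates of 1.96 or higher in either the MELAS or the Rieske mutant cell line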;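 further: z relative to plate mean and SD of compound and empty wells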); conditions: low glucose
[3] = stronger effect = lower value, cell number ratio, induced over uninduced
[4] = measured here: relative caspase fold change +Dox/-Dox
[5] = measured here: total cells with miR-34 induction, stronger effect = lower value
[6] = measured here: total cells without miR-34 induction
[7] = MELAS cybrid survival, CellTiter-Glo 48 h, stronger effect = higher value
[8] = Rieske KO mouse fibroblast survival, CellTiter-Glo 72 h
Further: test concentration not given here.

Row | Structure (SMILES) | fold change [1, 3] | fold change [1, 4] | cell count [1, 5] | cell count [1, 6] | z-score [2, 7] | z-score [2, 8]
1 | CCN(CC)CCOC(=O)C(c1ccccc1)c1ccccc1 | 0.854 (inactive) and 1.02 (inactive) and 0.902 (inactive) | 1.3 and 0.648 and 3.67 | 8150 and 4320 and 11300 | 9550 and 4250 and 12500 | -0.171 (inactive) and -1.08 (inactive) | 0.0167 and -0.106
2 | Cc1ccnc(NS(=O)(=O)c2ccc(N)cc2)n1 | 0.871 (inactive) and 0.913 (inactive) | 1.08 and 0.734 and 2.66 | 8890 and 7940 and 11400 | 10200 and 8690 and 12500 | -0.105 (inactive) and 0.577 (inactive) | -0.152 and -0.312
3 | CC(=O)Nc1ccccc1 | 0.942 (inactive) and 0.865 (inactive) | 0.456 and 3.01 | 7610 and 11100 | 8080 and 12800 | -0.316 (inactive) | -0.0672
4 | CN1CCC(OC(c2ccccc2)c2ccccc2)CC1 | 0.843 (inactive) and 0.871 (inactive) | 1.44 and 0.876 | 8640 and 11300 | 10200 and 13000 | 0.35 (inactive) | 0.809
5 | CC(=O)OCC(=O)[C@@]1(O)[C@H](C)C[C@H]2[C@@H]3CCC4=CC(=O)C=C[C@]4(C)[C@@]3(F)[C@@H](O)C[C@@]21C | 0.93 (inactive) | 1.03 | 6000 | 6450 | -0.294 (inactive) | 0.00126
6 | O=C(Cn1ccnc1[N+](=O)[O-])NCCO | 0.871 (inactive) and 0.832 (inactive) | 1.39 and 4.67 | 8390 and 10900 | 9630 and 13100 | -0.801 (inactive) | -0.143
7 | CCN1CCN(c2cc3c(cc2F)c(=O)c(C(=O)O)cn3C2CC2)CC1 | 0.982 (inactive) and 0.836 (inactive) and 0.884 (inactive) | 1.31 and 5.17 and 1.41 | 8550 and 10100 and 9090 | 8710 and 12100 and 10300 | -0.903 (inactive) and 0.356 (inactive) | -0.808 and -0.546
8 | CC1(C)S[C@@H]2[C@H](NC(=O)[C@H](N)c3ccccc3)C(=O)N2[C@H]1C(=O)O | 0.937 (inactive) and 0.929 (inactive) and 0.871 (inactive) | 0.845 and 0.857 and 1.14 | 8790 and 10800 and 9210 | 9380 and 11700 and 10600 | 0.56 (inactive) and 0.538 (inactive) | -0.285 and -0.0992
9 | C=CCSCC1Nc2cc(Cl)c(S(N)(=O)=O)cc2S(=O)(=O)N1 (stereo unspecified) | 0.925 (inactive) and 0.942 (inactive) | 0.973 and 1.58 | 8690 and 12000 | 9400 and 12700 | -0.333 (inactive) | -0.472
10 | CCN(CC)CCNC(=O)c1cc(Br)c(N)cc1OC | 0.86 (inactive) | 1.23 | 8310 | 9660 | -0.546 (inactive) | 0.146
11 | CCOC(=O)C1=C(C)NC(C)=C(C(=O)OCC)C1c1ccccc1/C=C/C(=O)OC(C)(C)C | 0.814 (inactive) | 0.737 | 7100 | 8720 | -0.103 (inactive) and 0.874 (inactive) | 0.213 and 0.0479
12 | NC(=O)N/N=C/c1ccc([N+](=O)[O-])o1 | 0.848 (inactive) and 0.979 (inactive) | 1.31 and 0.64 | 7760 and 9710 | 9150 and 9920 | -0.906 (inactive) | -1.1
13 | CCOC(=O)OC(C)OC(=O)[C@@H]1N2C(=O)[C@@H](NC(=O)[C@H](N)c3ccccc3)[C@H]2SC1(C)C (stereo partly specified) | 0.838 (inactive) | 1.63 | 8230 | 9820 | 0.0142 (inactive) | -0.106
14 | Cc1ccc2c(Cl)cc(Cl)c(O)c2n1 | 0.915 (inactive) and 0.981 (inactive) | 0.745 and 0.409 | 9230 and 3330 | 10100 and 3390 | -0.257 (inactive) | -0.123
15 | CCOc1ccc2nc3cc(N)ccc3c(N)c2c1 | 0.785 (inactive) and 0.928 (inactive) | 2.5 and 0.759 | 3210 and 7370 | 4090 and 7950 | 7.85 (active) | 4.68
16 | CCCCCCCCNC(C)C(O)c1ccc(SC(C)C)cc1 (stereo unspecified) | 0.989 (inactive) and 0.828 (inactive) | 0.711 and 5.68 | 4220 and 5020 | 4270 and 6060 | -2.11 | 11.2

Row | Structure (SMILES) | fold change [1, 3] | fold change [1, 4] | cell count [1, 5] | cell count [1, 6] | z-score [2, 7] | z-score [2, 8]
17 | COc1cc(C(=O)NCc2ccc(OCCN(C)C)cc2)cc(OC)c1OC | 0.938 (inactive) and 0.925 (inactive) and 0.912 (inactive) | 0.8 and 0.443 and 2.44 | 8110 and 8000 and 11800 | 8650 and 12900 | 3.55 (active) and 0.307 (inactive) | -0.723 and -0.201
18 | COc1cc(N)c(Cl)cc1C(=O)NC1CCN(Cc2ccccc2)CC1 | 0.86 (inactive) | 0.965 | 7810 | 9080 | 0.473 (inactive) | 0.069
19 | CCN(CC)CCNC(=O)COc1ccc(OC)cc1 | 0.859 (inactive) and 0.867 (inactive) | 1.24 and 3.74 | 9000 and 11100 | 10500 and 12800 | 0.396 (inactive) | -0.0981
20 | CCCCOC(=O)c1ccc(N)cc1 | 0.764 (inactive) and 0.971 (inactive) | 1.56 and 1.88 | 6730 and 8980 | 8820 and 9260 | 0.902 (inactive) | -0.282
21 | Nc1ncnc2c1ncn2[C@@H]1O[C@H](COP(=O)(O)O)[C@@H](O)[C@H]1O | 0.848 (inactive) | 1.03 | 9640 | 11400 | 0.774 (inactive) | 0.196
22 | COc1cc(C(=O)NC2CCCNC2)cc(OC)c1OC (stereo unspecified) | 0.933 (inactive) and 1.06 (inactive) | 1.12 and 0.508 | 9210 and 8810 | 9870 and 8310 | -0.284 (inactive) and -1.2 (inactive) | -0.165 and -1.23
23 | CCN1CC(CCN2CCOCC2)C(c2ccccc2)(c2ccccc2)C1=O (stereo unspecified) | 0.947 (inactive) and 1 (inactive) | 1.42 and 1.3 | 7960 and 7680 | 8400 and 7650 | -0.295 (inactive) and -0.762 (inactive) | -0.241 and -0.506
24 | CC1=C(C(=O)O)N2C(=O)[C@@H](NC(=O)[C@H](N)c3ccc(O)cc3)[C@H]2SC1 | 0.85 (inactive) | 1.87 | 8500 | 10000 | 0.444 (inactive) | 0.13
25 | CN1CCN(C(c2ccccc2)c2ccccc2)CC1 | 0.854 (inactive) and 1.14 (inactive) and 0.917 (inactive) | 1.3 and 0.825 and 1.5 | 8120 and 9280 and 11100 | 9500 and 8140 and 12100 | -0.157 (inactive) and 0.0064 (inactive) | -0.181 and 0.467
26 | Nc1c2ccccc2nc2ccccc12 | 2.19 (inactive) | 1 | 782 | 356 | 2.4 (active) | -1.96
27 | O=C(CCCCC(=O)Nc1c(I)cc(I)c(C(=O)O)c1I)Nc1c(I)cc(I)c(C(=O)O)c1I | 0.893 (inactive) | 1.51 | 9730 | 10900 | 0.645 (inactive) | -0.141
28 | COc1cc2c(cc1OC)C(=O)C(CC1CCN(Cc3ccccc3)CC1)C2 (stereo unspecified) | 0.863 (inactive) and 0.884 (inactive) | 1.25 and 2.01 | 8000 and 11200 | 9270 and 12700 | 1.84 (inactive) | 0.641
29 | COc1ccc(C(=O)c2ccccc2)c(O)c1 | 0.864 (inactive) and 0.859 (inactive) | 1.19 and 0.952 | 7820 and 11100 | 9050 and 12900 | -0.0705 (inactive) | -1.09
30 | CCOC(=O)OC(C)OC1=C(C(=O)Nc2ccccn2)N(C)S(=O)(=O)c2ccccc21 (stereo unspecified) | 0.948 (inactive) and 0.916 (inactive) and 0.845 (inactive) | 1.05 and 0.416 and 1.29 | 9250 and 8630 and 9370 | 9750 and 9420 and 11100 | -0.123 (inactive) and 0.743 (inactive) and 0.745 (inactive) | -0.115 and 1.2 and 1.74
31 | Cc1c(N(C)CS(=O)(=O)O)c(=O)n(-c2ccccc2)n1C | 0.886 (inactive) and 0.92 (inactive) | 1.09 and 6.36 | 8550 and 11500 | 9640 and 12500 | -1.12 (inactive) | -0.298

Source: PubChem BioAssay
